Test results as given in PubChem BioAssay AID588343 (Broad Institute, 2011).
Hit rate of the full screen: of about 1,200 compounds, about 650 (54%) were called active. Roughly 5% stayed inconclusive and do not appear here. The set was probably picked from earlier hits. These entries were drawn from the full list. Entries with a potency or affinity are not part of this list. Values without a mark were called inactive.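 Rule for the calls: active = signal-lowering curve whose fitted half-maximal concentration is at or below ten times the top valid dose tested; inconclusive = flat curve with 30 to 70% inhibition, or poor fit; inactive = signal increase, flat within 30%, or potency beyond limit.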

Assay: inhibitors of LMP1-driven NF-kB reporter, dose response, cell-based, HEK293, luciferase, cherry-pick (AID 588343);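 note: 0% = median of neutral control wells and -100% = MG132 positive control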
Conditions: HEK293 LMP1 TES2 NF-kB luciferase reporter, 16 h; series mostly up to 35 µM; activity change, negative = inhibition: at the top concentration

Question: For `COc1ccc(NC(=O)C2CCCN(S(=O)(=O)c3cccc4nonc34)C2)c(OC)c1` (configuration not stated), which “activity change, negative = inhibition” value is on record?
Answer: The value was -11.2%.

Question: Which “activity change, negative = inhibition” value does the source give for `O=C(N1CCOCC1)N1CCN(S(=O)(=O)c2ccc(Cl)cc2)C1` here?
Answer: Its value is -7.57%.

Question: For `Cc1ccc(C)c(N2CCN(S(=O)(=O)c3ccc4c(c3)CCN4C(=O)CCC(=O)O)CC2)c1`, which “activity change, negative = inhibition” value is on record?
Answer: Its value is -3.45%.

Question: Which “activity change, negative = inhibition” value does the source give for `COc1ccc(/C=C\C(=O)NCc2ccc3c(c2)cc(C)n3C)cc1OC` here?
Answer: Its value is -4.59%.

Question: For `COc1ccc(/C=N/N=C/c2ccc(OC)c(OC)c2)cc1OC`, which “activity change, negative = inhibition” value is on record?
Answer: The value was 9.12%.

Question: Which “activity change, negative = inhibition” value does the source give for `Cc1cc(C)c(S(=O)(=O)Nc2nnc(CC(C)C)s2)c(C)c1` here?
Answer: Its value is 6.39%.

Question: Which “activity change, negative = inhibition” value does the source give for `CC1(C)CC(NS(=O)(=O)c2ccc(F)cc2)CC(C)(C)N1` here?
Answer: Its value is -4.19%.

Question: For `O=C(Nc1ccncc1)OCc1ccccc1`, which “activity change, negative = inhibition” value is on record?
Answer: The value was -5.3%.

Question: For `CN(C)CC(C)(C)CNS(=O)(=O)c1ccc(OC(F)(F)F)cc1`, which “activity change, negative = inhibition” value is on record?
Answer: The value was 4.61%.

Question: With `COc1ccc(NC(=O)COC(=O)/C=C/c2ccc(OC)c(S(=O)(=O)N3CCOCC3)c2)cc1` as the compound, how does the “activity change, negative = inhibition” value read?
Answer: Its value is -2.68%.

Question: Which “activity change, negative = inhibition” value does the source give for `COc1ccc(C(=O)N2CC(=O)Nc3ccccc32)cc1S(=O)(=O)N1CCCC1` here?
Answer: Its value is 15.1%.

Question: Which “activity change, negative = inhibition” value does the source give for `O=C(O)[C@@H]1[C@H]2C[C@H]3c4[nH]c5ccccc5c4CCN3C[C@@H]2CC[C@@H]1O` here?
Answer: The value was -1.94%.

Question: Which “activity change, negative = inhibition” value does the source give for `CCc1ccccc1N(CC(=O)NCc1ccco1)C(=O)c1snc(C(N)=O)c1N` here?
Answer: The value was 0.513%.

Question: Which “activity change, negative = inhibition” value does the source give for `CC(C)(C)C(=O)Nc1nnc(SCC(=O)Nc2ccc3c(c2)OCO3)s1` here?
Answer: Its value is -4.9%.

Question: For `COc1ccc(-n2c(SCC(=O)Nc3ccc4c(c3)OCO4)nc3c(c2=O)SCC3)cc1`, which “activity change, negative = inhibition” value is on record?
Answer: The value was -8.49%.

Question: With `COC(=O)c1ccc(CSc2nc3c(c(=O)n2-c2ccc(C)cc2)SCC3)o1` as the compound, how does the “activity change, negative = inhibition” value read?
Answer: The value was 21.4%.

Question: Which “activity change, negative = inhibition” value does the source give for `O=C(CN1CCN(S(=O)(=O)c2ccc(F)cc2)CC1)Nc1cccc(C(F)(F)F)c1` here?
Answer: The value was 40.9%.

Question: For `O=C(Cn1ccc(C(F)(F)F)n1)Nc1cccc(S(=O)(=O)N2CCCCC2)c1`, which “activity change, negative = inhibition” value is on record?
Answer: Its value is 6.67%.

Question: With `Cc1cccc(C)c1NC(=O)CN(C)C(=O)c1ccc(-c2cccc(C(F)(F)F)c2)o1` as the compound, how does the “activity change, negative = inhibition” value read?
Answer: The value was -0.08%.

Question: With `NC(=O)N/N=C/c1ccc(N2CCOCC2)s1` as the compound, how does the “activity change, negative = inhibition” value read?
Answer: Its value is -23.2%.

Question: With `Cc1ccc(-n2ccc(=O)c(C(=O)Nc3ccc(S(=O)(=O)N4CCOCC4)cc3)n2)cc1` as the compound, how does the “activity change, negative = inhibition” value read?
Answer: The value was -5.67%.

Question: Which “activity change, negative = inhibition” value does the source give for `O=C(NCCc1cn2ccccc2n1)C1CCCCC1` here?
Answer: The value was -4.95%.

Question: For `Cc1ccc(CNC(=O)C(=O)NCC2OCCN2S(=O)(=O)c2ccc(Cl)cc2)cc1` (configuration not stated), which “activity change, negative = inhibition” value is on record?
Answer: Its value is -9.64%.

Question: With `CN(C)CCCC1(c2ccc(F)cc2)OCc2cc(C#N)ccc21` (configuration not stated) as the compound, how does the “activity change, negative = inhibition” value read?
Answer: Its value is -2.99%.

Question: Which “activity change, negative = inhibition” value does the source give for `CC(=O)O[C@]1(C(C)=O)CC[C@H]2[C@@H]3C=C(C)C4=CC(=O)CC[C@@H]4[C@H]3CC[C@@]21C` here?
Answer: The value was 13.3%.

Question: For `CC(C)Oc1ccc(C2CC(=O)NC2=O)cc1` (configuration not stated), which “activity change, negative = inhibition” value is on record?
Answer: Its value is -6.47%.

Question: Which “activity change, negative = inhibition” value does the source give for `COc1ccc(/C(CC2OC(=O)c3ccccc32)=N\NC(N)=O)cc1` (configuration not stated) here?
Answer: The value was 11.8%.
